Source: PMC8769072, “Proteome‐scale mapping of binding sites in the unstructured regions of the human proteome” (Molecular Systems Biology, 2022)

These binders were tested against VASP 1-114, P50552.
Chain of VASP 1-114, P50552 (P50552 1-114): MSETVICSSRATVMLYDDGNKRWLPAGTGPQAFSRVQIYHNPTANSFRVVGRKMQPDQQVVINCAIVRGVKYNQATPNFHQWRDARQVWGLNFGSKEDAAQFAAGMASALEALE

Selected by phage display, active:
WPDPPDLPTVDPISSS [MRPL43, Q8N983] confidence 4
PAKIETDYWPAPPSLA [DMTN, Q08495] confidence 2
DFPPPPPDLEQLRLTD [VCL, P18206] confidence 2
FPPPPPETELPLPPIE [RAPH1, Q70E73] confidence 3
LVPPALDLSWIWPAPP [C1orf159, Q96HA4] confidence 3
EAFPPPPHFSFPAPLS [SBNO2, Q9Y2G9] confidence 2
FPPPPLPDSAIFLPPS [INPPL1, O15357] confidence 3
GDLQTWFFPPPPAGSV [TEX44, Q53QW1] confidence 2
EFPPPPPDVLQTSVDV [XIRP2, A4UGR9] confidence 4
LLNFPPPLPALYELWE [LBR, Q14739] confidence 2
VYSMDDFPPPPPHTVA [SHROOM3, Q8TF72] confidence 4
SMADFPPPEEAFFSVA [KIAA1522, Q9P206] confidence 2
DVVLQSFPPLPSAEIL [KIF23, Q02241] confidence 2
FPAPPSHWLFGHIQEL [CYP4A11, Q02928] confidence 2
SPVFPPPPPEALIPFA [NHSL1, Q5SYE7] confidence 3
IPSEEWPNPPTLQEAG [FAF2, Q96CS3] confidence 4
LWPDPPHFLYWSGFLG [PAX1, P15863] confidence 2
MAWPKLPAPWLLLATW [ILDR1, Q86SU0] confidence 2

These binders were tested against YAP1 169-207, P46937.
Chain of YAP1 169-207, P46937 (P46937 169-207): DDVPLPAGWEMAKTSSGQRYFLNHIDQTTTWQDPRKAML

Selected by phage display, active:
SSATLPPPYQLINVPP [GAB1, Q13480] confidence 4
TGTPQESLPTYTQTLR [STPG3, Q8N7X2] confidence 3
SMAPPAYSLYTPEPPP confidence 3
HPPTYVQNVVPQNTPM [ARID2, Q68CP9] confidence 2
IELLPSYSTATLIDEP [SLC34A2, O95436] confidence 3
PPAYEDVVHRPGTPPP [WBP1, Q96G27] confidence 3
TEVYGEFYPVPPPYSV confidence 4
LPPYPEHLTSPLSPAQ [ZNF783, Q6ZMS7] confidence 2
EPPPSYDEAVKMAKPR confidence 3
LYPPPSHAAEDSLPPY [TMEM59L, Q9UK28] confidence 2
EYQQVPNSDPPRYEFL [MAGEB18, Q96M61] confidence 2
APHPYSPQPPPYHELS [DVL2, O14641] confidence 3
DGKGAKPPEYRNYQIV [MFSD6, Q6ZSS7] confidence 3
ADTPPPAYLPPEDPMT [SMAD1, Q15797] confidence 2
AAATAGAPTALPAYPA [TMEM158, Q8WZ71] confidence 2
PSAMLPIYPAIDIDAQ [ANKRD17, O75179] confidence 2
YTREGEPLPPPYSLRE [TPSG1, Q9NRR2] confidence 3
SVLPPSYASDRLSGNN [ALKBH5, Q6P6C2] confidence 2
ASSAPALETDSSPPPY confidence 2
HEVVLRTAAPPDYTLA [NLGN1, Q8N2Q7] confidence 3
NNSLPPYAQGLASPQG [TBP, P20226] confidence 3

Each binder was assayed against WDR5 21-334, P61964.

Selected by phage display, active:
WEQDGGRWLPGHAMAM [RRAD, P55042] confidence 2
SARSTPLTVDRSPDSS [PDZRN4, Q6ZMN7] confidence 2
PQNRTSAYSLEHADLG [SIPA1, Q96FS4] confidence 2
SARVNPQDGTNTLTRI [EHMT1, Q9H9B1] confidence 2
IPTSRSTPYKPIDDRI [SPATA5, Q8NB90] confidence 2
DFTAPDVWYPGGMVSR [AR, P10275] confidence 2
NQAVNFLRMSARVDAV [CHMP1B, Q7LBR1] confidence 2
SARSGYVIQGSSDLIA [SVEP1, Q4LDE5] confidence 2
ARTVLWNPEDLIPLPI [ZC3H4, Q9UPT8] confidence 2

What follows are binders tested against USP7 53-206, Q93009.
Chain of USP7 53-206, Q93009 (Q93009 53-206): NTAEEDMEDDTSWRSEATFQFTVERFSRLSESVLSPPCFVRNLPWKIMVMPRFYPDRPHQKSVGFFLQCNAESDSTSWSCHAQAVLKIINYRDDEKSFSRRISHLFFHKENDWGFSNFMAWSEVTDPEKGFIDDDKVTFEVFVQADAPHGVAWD

Selected by phage display, active:
SIAQPSTSSLHSHSSL [TCF7L2, Q9NQB0] confidence 3
TDSIHSAHSSHSLSRD [UNC13B, O14795] confidence 2
GISDGPSVSALTNGFD [PARN, O95453] confidence 3
ASSSLTVTDSTLWSQS [MAGEA8, P43361] confidence 3
GSSGSQEQLVSIASSS [PER3, P56645] confidence 3
ALSDSPSNSSYVETPR [TUBGCP5, Q96RT8] confidence 3
SSSAASTSSSSSAVAS [TRIP12, Q14669] confidence 2
QGELLEAPSSSSAPLP [RNF135, Q8IUD6] confidence 2
PGSNSTGSEVASMSSQ [ISL1, P61371] confidence 3
TVDANGVVSLVGGPSV [SCN1A, P35498] confidence 3
ASSSSPSLSGTSYSFS [IPCEF1, Q8WWN9] confidence 4
PVQSPLATAASASTSV [PROSER1, Q86XN7] confidence 3
SQVTGMSLQIPSSSTG [MAMLD1, Q13495] confidence 3
VPANGEMSSSHSAQSM [TP73, O15350] confidence 3
